In all, about 360,000 compounds went through this assay and about 3,700 (1%) were called active. The list comes from a sample in which actives are over-represented; it also holds similar structures and randomly drawn compounds. A number with no mark means an inactive call. Rule as the data show it: active = activation above about 30%; inactive = the rest.

D(1A) dopamine receptor (Homo sapiens), sequence (P21728 whole entry, looked up): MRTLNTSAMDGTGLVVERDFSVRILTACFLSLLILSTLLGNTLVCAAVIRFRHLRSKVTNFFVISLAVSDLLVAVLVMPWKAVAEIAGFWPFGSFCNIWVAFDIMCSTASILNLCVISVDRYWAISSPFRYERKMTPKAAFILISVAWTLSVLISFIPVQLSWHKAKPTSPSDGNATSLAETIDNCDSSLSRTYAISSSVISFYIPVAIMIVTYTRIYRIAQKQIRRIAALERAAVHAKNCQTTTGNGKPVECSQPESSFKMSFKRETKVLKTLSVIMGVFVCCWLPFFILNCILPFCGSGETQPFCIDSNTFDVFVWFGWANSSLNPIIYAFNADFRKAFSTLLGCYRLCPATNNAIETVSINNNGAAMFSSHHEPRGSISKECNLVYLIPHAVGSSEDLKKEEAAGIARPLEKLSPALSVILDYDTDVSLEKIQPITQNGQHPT

This experiment concerns the target D(1A) dopamine receptor (Homo sapiens) (UniProt P21728). The experiment is described as follows: Allosteric Agonists of the Human D1 Dopamine Receptor: qHTS. Also: 0% is about no effect. As to conditions: HEK293 T-REx D1 cells, calcium flux, agonist mode; at 2 µM; active compounds read high. The source says:
NIH Chemical Genomics Center [NCGC] NIH Molecular Libraries Probe Centers Network [MLPCN] MLPCN Grant: NS064831-01 Assay Submitter (PI): David Sibley Dopamine receptors (DARs) are involved in the etiology and/or therapy of a number of neuropsychiatric and endocrine disorders. For instance, all receptor-based antiparkinsonian drugs work via stimulating the D1 DAR subtype whereas all FDA-approved antipsychotic agents are antagonists of this receptor. […] There are three different types of allosteric modulators that we are seeking, two of which will stimulate or augment receptor signaling, allosteric agonists and potentiators, while the third, allosteric antagonists, will attenuate receptor signaling. The present primary screening assay measures compound agonism by tracking calcium flux in a […], inducible Hek293 Trex D1 cell line.
Freshly passaged cells are plated in 1536 well black, clear bottom plates at a density of 4000 cells/well in 3 ul of complete media containing 1x tetracycline inducer. After an overnight incubation at […] in 5% CO2, cells are loaded with 2 ul of the no wash Calcium Assay Kit (ABD Bioquest) and incubated at room temperature for 30 to 90 minutes. Agonist read: A 10 cycle (1 second/cycle) baseline measurement is taken and then the FDSS online 1536 pintool delivers 23 nl of compound library (as well as dopamine controls) to the plate. The plate is measured for kinetically at 1 cycle/sec for 180 seconds and is considered to be the agonist portion of the assay (eg, compounds which activate a positive calcium response during this portion are flagged as potential agonists). Following the 180 second read, 1 ul of either an EC20 (positive modulation assay) or EC80 (negative modulation assay) is delivered by an onboard pipette head. Measurements are taken kinetically for an additional 180 seconds.
On the technique in general: In qHTS, concentration-response curves come from the screen itself.
Turning to `CCCCCCCCCCCCn1ccc(=N)cc1`, the activation was 52.6% (active).

As for `COc1ccccc1N1CCN(C(CNC(=O)Oc2ccccc2)c2cccnc2)CC1` (stereo not given), the activation is 0.177%.

On to `COc1ccc(CNCCc2c[nH]c3ccccc23)cc1OC`, for which the activation is 12.6%.

Consider `Oc1cc2c(cc1CN1CCN(c3ccccc3)CC1)OCO2`, for which the activation is 2.23%. The result for `CCCCC(=O)N/N=C/c1c(O)n(-c2ccccc2)c(=O)[nH]c1=O` reads -0.172%. The result for `COc1ccc(C(=O)C2CN(C)CC2C(=O)c2ccc(OC)cc2)cc1` (stereo not given) reads 4.65%; that for `COc1ccc(Br)cc1CNCCc1cccc(Cl)c1`, 34.4% (active).

With `O=C1C2(Cl)C3(Cl)C4(Cl)C(Cl)(Cl)C5(Cl)C3(Cl)C1(Cl)C5(Cl)C24Cl` (stereo not given), the activation is 99.6% (active). `NCC(O)c1ccc(O)cc1` (stereo not given): the activation is 0.942%. Consider `CN(C)c1nc(N(C)C)nc(N(C#N)CCCl)n1`, for which the activation is 1.85%. For `COc1ccc(N=Cc2c(O)n(C)c(=O)[nH]c2=O)cc1` the value was 2.19%; for `COC(=O)N1C(c2ccccc2)C1c1ccccc1` (stereo not given), 6.43%; for `CC(C)c1ccc(O)c(CN2CCN(c3ccccc3)CC2)c1`, 93% (active).

`COc1ccc(-c2nn(CCC#N)cc2C(=O)O)cc1`: the activation is 2.02%. For `CCN1CCN(Cc2cc(OC)c3c(c2)OCO3)CC1`, the activation was 3.83%. `CCCCC(=O)N/N=C/c1c(O)n(CC)c(=S)n(CC)c1=O`: the activation is 71.8% (active). As for `CCN1C(=O)C(=Cc2c(C)n(CC(=O)NCC3CCCO3)c3ccccc23)C(=O)N(CC)C1=S` (stereo not given), the activation is 8.52%. With `COc1ccc(CN2CCN(c3ccccc3F)CC2)c(OC)c1`, the activation was 4.33%. On to `COC(=O)C(c1ccccc1)N1CCCCCC1` (stereo not given), for which the activation is 40% (active). For `Cc1cccc(Cn2cccc(C(=O)Nc3ccc4c(c3)OCCO4)c2=O)c1`, the activation is 5.25%.

Turning to `CCN(CC)c1ccc([N+](=O)[O-])c2cccnc12`, the activation is 6.86%. In the case of `Cc1ccc(-n2c(/C=C/c3cccc(C(F)(F)F)c3)nc3ccccc3c2=O)cc1`, the activation was -0.792%. As to `Cc1ccc(NC(=O)N(Cc2ccc3c(c2)OCO3)C2CCN(Cc3ccccc3)CC2)cc1F`, the activation was 9.83%.

On to `O=C(c1cc2nc(-c3ccccc3)cc(-c3ccccc3)n2n1)N1CCC2(CC1)OCCO2`, for which the activation is 1.75%.

`CC(=O)c1c(O)n(C2CCCCCC2)c(=O)[nH]c1=O`: the activation was 2.24%. For `COc1ccc(CNCCc2ccc3c(c2)OCO3)c(OC)c1OC`, the activation was 11.4%. Take `NC(=O)Nc1cccc(C(F)(F)F)c1`: the activation is 1.22%. As to `CC(Cc1ccccc1)NCCC(c1ccccc1)c1ccccc1` (stereo not given), the activation is 19.9%. With `Cc1cc2ccccn2c1C(C[N+](=O)[O-])c1c(F)cccc1Cl` (stereo not given), the activation is 0.11%. Turning to `CCCCC(=O)N/N=C/c1c(O)n(CCC2=CCCCC2)c(=O)[nH]c1=O`, the activation was 2.44%.

Source of the values: PubChem BioAssay AID504660 (National Center for Advancing Translational Sciences (NCATS), 2011).
